Experimental data taken from ChEMBL document CHEMBL3433997, “St. Jude Leishmania screening dataset” (2016).

How the values were obtained:
Format in all cases: functional
[1] = target: Solute carrier family 2, facilitated glucose transporter member 1 (Homo sapiens) (UniProt P11166); experiment: ST_JUDE_LEISH: Cytotoxicity at 2uM final concentration against transgenic Leishmania Mexicana promastigotes LmGLUT1 that are glucose transport deficient and complemented with the human glucose transporter GLUT1. Activity is measured by DNA content using SYBR green in vitro
Chain of Solute carrier family 2, facilitated glucose transporter member 1 (Homo sapiens) (P11166 whole entry): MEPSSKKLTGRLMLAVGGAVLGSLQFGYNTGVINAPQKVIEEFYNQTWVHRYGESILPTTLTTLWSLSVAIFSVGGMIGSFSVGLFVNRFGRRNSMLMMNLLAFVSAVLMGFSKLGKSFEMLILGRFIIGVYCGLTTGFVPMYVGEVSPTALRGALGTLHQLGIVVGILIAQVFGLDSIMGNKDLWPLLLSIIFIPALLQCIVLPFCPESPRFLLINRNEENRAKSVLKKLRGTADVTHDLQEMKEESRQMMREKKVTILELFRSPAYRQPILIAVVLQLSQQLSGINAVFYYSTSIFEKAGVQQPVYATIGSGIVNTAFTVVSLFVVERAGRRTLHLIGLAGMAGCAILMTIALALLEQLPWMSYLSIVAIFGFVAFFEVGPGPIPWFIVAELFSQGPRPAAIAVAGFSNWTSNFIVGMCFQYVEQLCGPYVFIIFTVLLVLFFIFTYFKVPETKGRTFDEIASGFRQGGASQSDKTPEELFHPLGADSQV

[2] = target: Hexose transporter 1 (Plasmodium falciparum) (UniProt O97467); experiment: ST_JUDE_LEISH: Cytotoxicity at 2uM final concentration against transgenic Leishmania Mexicana promastigotes LmPfHT that are glucose transport deficient and complemented with the Plasmodium falciparum hexose transporter. Activity is measured by DNA content using SYBR green in vitro
[3] = target: Glucose transporter (Leishmania mexicana) (UniProt O61059); experiment: ST_JUDE_LEISH: Cytotoxicity at 2uM final concentration against transgenic Leishmania Mexicana promastigotes LmGT2 that are glucose transport deficient and complemented with the L. Mexicana glucose transporter 2. Activity is measured by DNA content using SYBR green in vitro

Structure (SMILES)	inhibition [1] [%]	inhibition [2] [%]	inhibition [3] [%]
CCOc1ccc(C(=O)Nc2cc(Br)c3c(c2)CNCC3)cc1C(F)(F)F	-0.39	-2.66	-2.48
CN1CCC(N2CCN(Cc3ccc(-c4cccc(-c5nc6cc(F)ccc6[nH]5)c4)cc3)CC2)CC1	2.39	2.13	2.94
Cc1cccc2nc(-c3cccc(-c4ccc(NC(=O)NCc5ccccc5)cc4)c3)[nH]c12	1.51	2.74	1.31
CCCCCN1CCCC1CNS(=O)(=O)c1cccc(C(=O)Nc2cccc(C(F)(F)F)c2)c1 (stereo unspecified)	6.45	6.76	5.05
CN1CCC[C@H]1COc1ccc(CN2CC[C@H](NC(=O)c3ccc(Cl)c(Cl)c3)C2)cc1Br	2.61	2.26	1.89
Cc1cccc(CN2CCC(CNC(=O)c3cc4c(-c5ccccc5F)nn(C)c4s3)CC2)c1	4.22	3.22	2.82
CN(C)c1c(CNCCCCCCNCc2ccc3ccccc3c2N(C)C)ccc2ccccc12	8.79	8.66	7.38
COc1cc2nc(NCC3CCN(C(=O)c4ccc(-c5ccc(C(=O)N(C)C)cc5C)cc4)CC3)nc(N)c2cc1OC	10.9	9.71	7.15
CCN(CC)CCN(Cc1ccc(-c2ccc(C(F)(F)F)cc2)cc1)C(=O)Cn1c(CCc2cc(F)c(F)cc2F)nc(=O)c2ccccc21	13.6	12.3	12.8
CC(C)Cn1cc2c(ccc3nc(N)nc(N)c32)n1	1.25	0.94	0.32
CC(C)(C)Nc1cc(C2CC2)nc(-c2ccccn2)n1	2.01	4.26	3.05
CCn1c(Sc2ccc([N+](=O)[O-])c(C#N)c2)nnc1-c1ccc(Cl)cc1	9.05	7.38	12.8
